An excerpt weighted towards active compounds, which were near 3.4% of everything screened.
GPR151 ag: activators of human GPR151, primary screen, cell-based, PathHunter beta-arrestin, luminescence; G-protein coupled receptor 151 (Homo sapiens), Q8TDV0; PathHunter beta-arrestin GPR151 cells; activation, % at 11.2 µM; actives 1% (n = 650,000); AID 1508602, 2020; in the data active = activation above about 4.9%
Target sequence (Q8TDV0 whole entry, looked up): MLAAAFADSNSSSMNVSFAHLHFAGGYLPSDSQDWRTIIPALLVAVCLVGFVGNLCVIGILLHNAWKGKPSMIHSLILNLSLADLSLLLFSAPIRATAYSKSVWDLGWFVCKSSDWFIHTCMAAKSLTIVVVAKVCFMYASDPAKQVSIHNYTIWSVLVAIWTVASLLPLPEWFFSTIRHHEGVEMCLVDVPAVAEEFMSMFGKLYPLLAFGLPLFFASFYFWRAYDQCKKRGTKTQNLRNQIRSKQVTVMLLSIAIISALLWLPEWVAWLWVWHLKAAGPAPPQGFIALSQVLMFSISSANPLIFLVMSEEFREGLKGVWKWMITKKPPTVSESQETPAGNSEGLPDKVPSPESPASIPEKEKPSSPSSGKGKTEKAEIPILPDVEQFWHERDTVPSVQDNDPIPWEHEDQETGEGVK
MITF primary: MITF inhibitors, primary screen, biochemical, AlphaScreen, human; Microphthalmia-associated transcription factor (Homo sapiens), O75030; AlphaScreen MITF homodimerization, bead proximity signal; inhibition, % at 2.6 µM; actives 0.91% (n = 650,000); AID 1259374, 2018; in the data active = inhibition above about 50%
FBW7 activator: FBW7 E3 ligase activators, primary screen, biochemical, AlphaScreen, human. AlphaScreen FBW7–phospho-cyclin E peptide binding, activator screen. normalized activity (activation), % at 26.1 µM. actives 0.13% (n = 650,000); in the data active = normalized activity above about 1.9%;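 note: purified mutant Fbw7 with reduced substrate affinity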
TEAD-YAP block: TEAD-YAP interaction inhibition, primary screen, TEAD-YAP interaction inhibitor project, luminescence, HEK-TIYL cells. inhibition, % at 9.12 µM. AID 1259422, 2018. actives 1.4% (n = 640,000). TEAD-Gal4/YAP UAS-luciferase luminescence; in the data active = inhibition above about 32%
MITF confirm: MITF inhibitors, retest of hits, confirmation, biochemical, AlphaScreen, triplicate. AlphaScreen MITF homodimerization, biotin/His-MITF beads. shares compounds with MITF primary. inhibition, % at 2.6 µM. actives 16% (n = 4,700);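 active = inhibition above a cutoff derived from the DMSO control wells, cut at about 28% in these data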;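 note: inhibitors lower the bead chemiluminescence by keeping MITF from dimerizing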
AS interf ctr: AlphaScreen optical interference compounds, counter-screen for MITF inhibitor project, biochemical, triplicate. LysRS AlphaScreen counterscreen, signal interference. shares compounds with MITF primary. actives 7.6% (n = 4,700). inhibition, % at 2.6 µM. AID 1259376, 2018;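 active = inhibition above a cutoff derived from the DMSO control wells, cut at about 30% in these data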
Of the large screens only hits and unclear results are named; the others gave an inactive call (follow-up assays come after a bar, where shown).

Cc1cc(NC(=S)N(Cc2cccs2)C2CCCC2)ccc1Cl	none
CCOC(=O)c1ccc(OCC(O)CN2CCCC2)cc1 (stereo unspecified)	MITF primary 52 | MITF confirm inactive | AS interf ctr inactive
Cc1ccccc1OCCOCCN1CCN(C)CC1	MITF primary 73 | MITF confirm inactive | AS interf ctr inactive
Cc1c(CNCc2ccco2)c(C(=O)O)c(C)n1Cc1ccc(F)cc1	none
O=[N+]([O-])c1ccc(N2CCN(CCOCCO)CC2)c([N+](=O)[O-])c1	MITF primary 56 | MITF confirm inactive | AS interf ctr inactive
Cc1cc(C(=O)Nc2ccc(I)c(C)n2)ccc1[N+](=O)[O-]	none
Cc1cccc(C)c1OCC(=O)Nc1sc2c(c1C(N)=O)CCCC2	none
O=C(CN1CCC(O)(c2cccnc2)CC1)NC1CCCCC1	none
CC1NC(=O)NC1CCCCCC(=O)OCN1C(=O)c2ccccc2C1=O (stereo unspecified)	MITF primary 119 | MITF confirm 117 | AS interf ctr 99
C#CCN(Cc1ccco1)C(=O)CC1(c2ccccc2)CC(=O)N(CCCOC)C1=O (stereo unspecified)	none
CCOC(=O)c1cnc2c3ccccc3[nH]n2c1=O	none
CCc1cc(CC#N)c(S(=O)(=O)CC)s1	none
OCCNCc1cccc(OCc2ccccc2)c1	none
CCOC(=O)Cn1c(=NC(=O)c2cc(=O)c3ccccc3o2)sc2cc(OC)ccc21	none
O=C(CN1CC(=O)Oc2ccccc21)Oc1ccc(F)cc1	MITF primary 69 | MITF confirm inactive | AS interf ctr inactive
CC(=O)Nc1ccc(Nc2nc(C)c([N+](=O)[O-])c(Nc3ccccc3)n2)cc1	none
O=[N+]([O-])c1ccc(O)c(/C=N/Nc2ncccc2[N+](=O)[O-])c1	none
CCOC(=O)c1cnc(-n2[nH]c(C)c(Cc3ccccc3)c2=O)[nH]c1=O	MITF primary 96.2 | MITF confirm 87.5 | AS interf ctr 100.0
COc1cccc(CN2CCN(C3CCCC3)CC2)c1OC	MITF primary 61 | MITF confirm inactive | AS interf ctr inactive
O=C(Cc1cn2ccsc2n1)N/N=C/c1ccc([N+](=O)[O-])o1	MITF primary 70 | MITF confirm 92 | AS interf ctr 40
CCCCOCC(O)Cn1c(Cc2ccccc2)nc2ccccc21 (stereo unspecified)	MITF primary 57.6 | MITF confirm inactive | AS interf ctr inactive
Clc1ccc(OCCCCn2ccnc2)cc1Cl	MITF primary 54.8 | MITF confirm inactive | AS interf ctr inactive
CCOC(=O)c1ccc(-n2c(=S)sc3c2nc(SCC(=O)NCc2ccccc2)n2c4ccccc4nc32)cc1	MITF primary 60 | MITF confirm inactive | AS interf ctr inactive
COc1cccc(C2C(C(=O)OC(C)C)=C(C)NC3=C2C(=O)CC(C)(C)C3)c1OC (stereo unspecified)	MITF primary 64.2 | MITF confirm inactive | AS interf ctr inactive
Cc1cccc(NC(c2cccnc2)c2ccc3ccc(C)nc3c2O)n1 (stereo unspecified)	none
COc1ccc(C(=O)C2CCCN(Cc3ccc(N4CCNC4=O)cc3)C2)cc1OC (stereo unspecified)	none
O=C(Nc1cccc(Cl)c1)c1cc(-c2cccs2)on1	none
N#Cc1ccc(NC(=O)COC(=O)c2ccccn2)cc1	none
Cc1cccc(NC(=O)C(=O)NCc2ccc(Cl)cc2)c1	none
CC(CCc1ccccc1)NCc1nc2ccsc2c(=O)[nH]1 (stereo unspecified)	MITF primary 52 | MITF confirm inactive | AS interf ctr inactive
N#CC1=C(NC(=O)c2ccccc2)c2ccccc2CC12CCCC2	none
O=C(Cc1ccccc1)NNC(=O)Cc1cccc(F)c1	none
COc1ccc(CCN=C(C)C2=C(O)C(c3ccccc3)OC2=O)cc1OC (stereo unspecified)	MITF primary 74 | MITF confirm inactive | AS interf ctr inactive
COc1ccc(C(=O)N(C)CCc2ccccn2)cc1	MITF primary 71 | MITF confirm inactive | AS interf ctr inactive
CCCC(=O)NC(NC(=O)CCC)c1ccc([N+](=O)[O-])cc1	none
CCOC(=O)c1ccc(NC(=S)NC(=O)/C=C/c2ccco2)cc1	MITF primary 69.1 | MITF confirm inactive | AS interf ctr inactive
COc1ccc2nc(N3CCCC(C(=O)NC4CC4)C3)sc2c1 (stereo unspecified)	none
O=C(c1cccc(C(=O)N2CCN(Cc3ccccc3)CC2)c1)N1CCN(Cc2ccccc2)CC1	none
O=C(O)c1cccc(-c2cc(C(=O)O)ncc2C(=O)O)c1	MITF primary 57 | MITF confirm inactive | AS interf ctr 38
CC(C)NC(=O)NC(=O)CSc1nnc(N)s1	MITF primary 64 | MITF confirm inactive | AS interf ctr inactive
N#Cc1ccccc1S(=O)(=O)N1CCN(CC(O)COc2ccccc2F)CC1 (stereo unspecified)	MITF primary 51.1 | MITF confirm inactive | AS interf ctr inactive
Cc1nn(-c2ccccc2)c2nc(-c3ccncc3)cc(C(=O)O)c12	none
COc1cccc(/C=N/NC(=O)C(=O)N/N=C/c2cccc(OC)c2O)c1O	none
COC(=O)C1=CN(c2ccc(C)c(Cl)c2)C=C(C(=O)OC)C1c1cccs1	MITF primary 57 | MITF confirm inactive | AS interf ctr inactive
Cc1cccc(CN2CCN(CC3CC4C=CC3C4)CC2)c1 (stereo unspecified)	MITF primary 57 | MITF confirm inactive | AS interf ctr inactive
COc1cc(C(=O)Nc2nc3ccc(S(C)(=O)=O)cc3s2)c(Br)c(OC)c1OC	none
CC1Cc2ccccc2N1S(=O)(=O)c1ccc2c(c1)n(C)c(=O)c(=O)n2C (stereo unspecified)	none
Cc1cc(NC(=O)CNCC2CCCO2)no1 (stereo unspecified)	MITF primary 54.5 | MITF confirm inactive | AS interf ctr inactive
CCNS(=O)(=O)c1ccc(NC(=O)C(=O)OCC)cc1	none
NC(=O)CSc1nnc2c3ccccc3n(CCc3ccccc3)c2n1	MITF primary 52.7 | MITF confirm inactive | AS interf ctr inactive
O=c1nc(SCc2ccccc2)c2c(n1CCCO)CCCC2	MITF primary 80 | MITF confirm inactive | AS interf ctr inactive
CCOC(=O)c1c(C)nc(C)c(C(=O)OCC)c1-c1cccc(NC(=O)CCc2ccc(OC)cc2)c1	none
Cc1cc(OCCCCN2CC(C)OC(C)C2)ccc1[N+](=O)[O-] (stereo unspecified)	none
O=c1oc(-c2ccc(F)cc2)nc2sc3c(c12)CCC3	none
CN(C(=O)N1CCN(C(=O)N(C)c2ccccc2)CC1)c1ccccc1	none
CN(C)CCCN(CCCN(C)C)Cc1cccc2ccccc12	MITF primary 55 | MITF confirm inactive | AS interf ctr inactive
O=C(c1cccnc1)N1CCN(C2CCCC2)CC1	MITF primary 64.3 | MITF confirm inactive | AS interf ctr inactive
CC(=O)CCN1C(=O)C(=O)c2cc(Br)ccc21	none
CC(NS(=O)(=O)c1cc(Cl)ccc1Cl)C(=O)NC1CCCCC1 (stereo unspecified)	MITF primary 57 | MITF confirm inactive | AS interf ctr inactive

Assay outcomes: PubChem BioAssay, The Scripps Research Institute Molecular Screening Center
